Giardia killer: Giardia lamblia killing. activity change, % at 7.66 µM, hits read low. 340,000 tested, 0.15% active. Giardia lamblia trophozoite viability; in the data active = activity change below about -80%; inconclusive = between about -30% and that limit;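 also: parasites exposed to compound for two days anaerobically before the ATP read; % is scaled to controls: 0 for no effect and ±100 for the full control effect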
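Each well holds 100 Giardia trophozoites and compound. After two days (48 hrs) at 37 deg C in anaerobic conditions, ATP is quantified by luminescence.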
uPA generation: inhibitors of cell surface uPA generation; cell surface uPA generation assay, qHTS; Potency, µM (titrated, usually from 38.3 µM), without a hit: at the top dose activity change, negative = inhibition, most hits filed as inhibitors; 330,000 tested, 0.31% active; AID 540303; active = well fitted inhibition curve with a large enough effect; inconclusive = small, poorly fitted or top-dose-only effect; inactive = no such curve, though single readings can be large or run the other way; tested in mouse RAW 264.7 cells; also: potency is read from the fitted curve at half-maximal effect; % is scaled to controls: 0 for no effect and ±100 for the full control effect; nearly all actives have a fitted effect of over 55% in size
a7 integrin act: activates integrin-mediated alleviation for muscular dystrophy. alpha7betagal myoblasts, beta-gal FDG fluorescence, 48 h. Potency, µM (highest dose often 38.3 µM), for inactives: at the highest dose activation, actives largely listed as activators. 350,000 tested, 0.064% active. AID 624291; active = well fitted activation curve with a large enough effect; inconclusive = small, poorly fitted or top-dose-only effect; inactive = no such curve, though single readings can be large or run the other way;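 also: potency is read from the fitted curve at half-maximal effect; 100% = response of the positive control SU9516; nearly all actives have a fitted effect of over 60% in size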
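alpha7betagal+/- myoblasts (passage 13, 250/well) treated 48 h at 37C with compounds at 1:260 dilution of DMSO stock. Lysed, then beta-galactosidase activity read as FDG fluorescence (ex 480/em 540) after 30 min, with pre-read for autofluorescence.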
Rango-impB inh: inhibitors of Rango-importin beta complex formation. Q14974. Rango CFP/YFP FRET sensor + importin beta, 45 min. Potency, µM (doses to about 92.2 µM), for the others: at the highest dose inhibition of complex formation. 340,000 tested, 0.031% active. AID 540263;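 also: potency is read from the fitted curve at half-maximal effect; 0% = DMSO wells and 100% = buffer wells lacking importin beta; nearly all actives have a fitted effect of over 15% in size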
Target sequence (Q14974 whole entry, looked up): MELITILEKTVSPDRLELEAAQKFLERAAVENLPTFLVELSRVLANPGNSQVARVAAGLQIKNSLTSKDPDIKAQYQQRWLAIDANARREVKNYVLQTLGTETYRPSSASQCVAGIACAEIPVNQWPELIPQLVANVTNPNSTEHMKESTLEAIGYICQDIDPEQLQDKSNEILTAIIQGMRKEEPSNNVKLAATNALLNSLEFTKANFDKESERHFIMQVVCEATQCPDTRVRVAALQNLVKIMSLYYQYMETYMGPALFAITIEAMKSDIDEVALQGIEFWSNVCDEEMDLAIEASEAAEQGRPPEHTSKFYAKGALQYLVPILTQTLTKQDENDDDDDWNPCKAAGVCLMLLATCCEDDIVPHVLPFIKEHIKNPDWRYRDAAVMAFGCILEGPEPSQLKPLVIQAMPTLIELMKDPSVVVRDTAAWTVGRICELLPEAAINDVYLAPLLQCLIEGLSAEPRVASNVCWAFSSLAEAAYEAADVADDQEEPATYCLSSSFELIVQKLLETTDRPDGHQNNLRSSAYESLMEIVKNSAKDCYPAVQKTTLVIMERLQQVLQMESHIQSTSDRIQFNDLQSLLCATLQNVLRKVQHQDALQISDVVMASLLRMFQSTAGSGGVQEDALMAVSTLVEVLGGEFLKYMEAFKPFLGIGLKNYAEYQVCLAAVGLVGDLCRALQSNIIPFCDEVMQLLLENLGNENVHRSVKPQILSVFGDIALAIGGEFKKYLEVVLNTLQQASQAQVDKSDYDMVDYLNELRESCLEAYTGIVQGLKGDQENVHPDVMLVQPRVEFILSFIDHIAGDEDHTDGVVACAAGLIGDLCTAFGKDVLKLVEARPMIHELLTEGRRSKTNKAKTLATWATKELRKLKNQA
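Inhibition scored from the CFP 486 nm/YFP 530 nm FRET ratio 45 min after adding 0.125 microM importin beta to 50 nM Rango biosensor preincubated 5 min with compound (room temperature, PBS with DTT, Tween-20, BSA). No-importin wells as positive control.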
Rango release inh: inhibitors of RanGTP-induced Rango-importin beta complex dissociation. Biochemical FRET Rango-importin beta, RanGTP-induced dissociation. Potency, µM (titrated, usually from 46.1 µM), without a hit: at the top dose activity change, negative = inhibition. 340,000 tested, 0.071% active; also: potency is read from the fitted curve at half-maximal effect; % of control where 0% means no effect; nearly all actives have a fitted effect of over 45% in size
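Quantitative HTS using a FRET biosensor: 0.1 uM Rango, 0.25 uM importin beta, 0.6 uM Ran, 2 mM GTP, 0.2 uM RCC1 final, PBS with DTT, Tween-20 and BSA. Post-read taken 45 min after Ran addition.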
Numbers without * were called inactive; ? = inconclusive; . = no result given; [ ] = another dose, or the depositor's remark. The list is not random: actives were taken first. Their share in the collection is about 0.59%. Unless noted, calls follow the shape of the full dose curve.

SMILES	Giardia killer	uPA generation	a7 integrin act	Rango-impB inh	Rango release inh
NC(N)=N/N=C/c1ccc(N2CCOCC2)cc1	2	7.9µM*	-13%	-2%	7%
O=C(CN1CCCCC1)c1ccc(F)cc1	4	-1%	-27%	6%	-15%
Cc1nn(C(C)(C)C)c(C)c1/C=N/OC(=O)Nc1ccc(Cl)c(Cl)c1	-18	-5%	2.8µM*	1%	12%
O=C1C=CCC(/C=C/c2ccccc2)O1 (configuration not stated)	4	1µM*	0%	0%	5%
CC1(C)C[C@H]2C=C(C=O)[C@]3(C=O)C[C@]3(C)[C@H]2C1	-2	2.2µM*	-49%	0%	10%
COC1=CC(=O)O[C@@H](/C=C/c2ccccc2)C1	-6	11%	.	-1%	11%
O=[N+]([O-])c1ccc(O)c([N+](=O)[O-])c1	?	-6%	.	2%	9%
Cc1ccc(N2C(=O)NC(=O)/C(=C\C=C\c3ccco3)C2=O)cc1	-2	7.9µM*	-39%	?	-17%
O=C1NC(=O)N(c2ccccc2)C(=O)/C1=C/C=C/c1ccco1	6	10µM*	-59%	?	-26%
Cc1ccc(C(=O)Cn2c(-c3ccccc3)noc2=O)cc1	-7	-1%	2%	?	21%
C=CCC[C@H](Cc1ccc(F)cc1)C(=O)OC[C@@H](Cc1c[nH]c2ccccc12)NC(=O)[C@@H](CC=C)CC(=O)N(CCO)Cc1ccccc1	-6	-14%	-43%	2%	-20%
c1ccc(Nc2ccc(Nc3ccccc3)cc2)cc1	-3	6.3µM*	.	0%	-9%
C[C@H](NC(=O)c1[nH]cnc1C(=O)Nc1ccc(Cl)cc1)c1ccccc1	-10	-27%	-33%	1%	23%
O=[N+]([O-])c1ccc(Cl)c([N+](=O)[O-])c1	-29	1.3µM*	.	0%	17%
COc1ccc(-c2nc(C(N)=O)c3[nH]c(=O)n(-c4ccccc4OC)c3n2)c(OC)c1	-17	11µM*	-16%	3%	20%
CN1CCc2nc(SCc3cccc(Br)c3)c(C#N)cc2C1	-11	-2%	9%	?	16µM*
CNc1ccc2nc3ccccc3[n+](C)c2c1	-22	4.5µM*	-15%	-5%	?
Cc1cccc(CN2CCN(C(=O)Cc3ccccc3)CC2)c1	-25	-2%	12%	2%	-25%
O=C1CSC(=S)N1Cc1cccs1	-9	?	-1%	-2%	-3%
CC(C)(CO)CNC1CCCN(C2Cc3ccccc3C2)C1 (configuration not stated)	4	-12%	-20%	0%	0%
Cc1ccc(/C=C/C(=O)C2C(=O)c3ccccc3C2=O)cc1	-86*	?	-1%	1%	-5%
COCOC1CCC2C3CCC4=CC(=O)CCC4=C3C=CC12C (configuration not stated)	-6	-5%	-5%	?	21µM*
CCOC(=O)[C@]12Cc3cc(Cl)ccc3[C@H]1N(Cc1ccccc1)C(=O)c1ccccc12	?	?	-17%	1%	-12%
COCC1CCCN(C(=O)c2cc(COc3ccc4ncccc4c3)on2)C1 (configuration not stated)	2	?	-19%	-3%	7%
Cc1cccc(N2C(=O)NC(=O)/C(=C\C=C\c3ccco3)C2=O)c1	1	10µM*	-78%	?	-21%
SMILES	Giardia killer	uPA generation	a7 integrin act	Rango-impB inh	Rango release inh
COc1ccc(C(=O)CN2CCCCC2)cc1	39	6%	13µM*	0%	-13%
COc1ccc(Nc2nc(N)nc(CCl)n2)cc1	-29	2.5µM*	-67%	-2%	-8%
C[C@H]1CCC/C=C/C2C[C@H](O)CC2[C@H](O)/C=C/C(=O)O1 (some centres not stated)	18	0.32µM*	.	0%	-5%
Cc1cc(Br)ccc1NC(=O)CN(C)C(=O)C1CCN(c2ncnc3sc(C)c(C)c23)CC1	25	?	-13%	?	-5%
O=C(NC(=S)Nc1cc([N+](=O)[O-])ccc1O)c1cccnc1	?	?	-31%	0%	0%
CCOC(=O)[C@]12Cc3cc4c(cc3[C@H]1N(Cc1ccccc1)C(=O)c1ccccc12)OCO4	-10	13µM*	-10%	1%	1%
CC1CCC/C=C/C2CC(O)CC2C(O)/C=C/C(=O)O1 (configuration not stated)	-10	-16%	-53%	2%	20%
Cc1ccc(C(C#N)=Cc2ccc3c(c2)OCO3)cc1	.	.	-45%	.	.
COc1ccc([C@H]2CC(=O)C=C(c3c(OC)cccc3OC)C2)cc1	-11	2.2µM*	-15%	0%	5%
CC(=O)O[C@H]1C(=O)[C@@]2(C)C([C@H](OC(=O)c3ccccc3)[C@]3(O)C[C@H](OC(=O)[C@H](O)[C@@H](NC(=O)Cc4ccccc4)c4ccccc4)C(C)=C1C3(C)C)[C@]1(OC(C)=O)CO[C@@H]1C[C@@H]2O (some centres not stated)	-7	?	-55%	-1%	19%
COc1ccc(/C=N\N=C(N)N)cc1	-26	-10%	-46%	1%	25%
CC(C)N(C(=O)CCl)c1ccccc1	2	6.3µM*	.	1%	-3%
C[n+]1c2ccccc2nc2ccc(NCCO)cc21	7	-6%	-13%	2%	10%
CN(C)C(Cc1ccccc1)C(=O)c1ccccc1 (configuration not stated)	3	1%	9%	2%	22%
N#Cc1c(Cl)nc(Cl)c2c1CCN(Cc1ccccc1)C2	27	-6%	-32%	?	5.2µM*[inhibitor]

Screens (PubChem BioAssay)
